The text below walks through data of PubChem BioAssay (NCI).

The panel holds about 83,000 compounds, 20% with a hit somewhere; the sample as a whole holds those more often.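 Step 1: grow cells in 96-well plates. Step 2: add test compound at a single concentration. Step 3: incubate 48 h. Step 4: record percent growth.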 Unmarked numbers belong to inactive results. Activity calls are given as the source filed them. How the source made its calls: active means growth percent below 10; inactive means the rest.

Common to all, as to assay: NCI-60 one-dose screen, 48 h (100 = growth as untreated, 0 = no growth, -100 = all killed)
Holding throughout (conditions): 10 µM

In assay [1] the test system is SK-MEL-2 melanoma.
The subject of assay [2] is EKVX NSCLC.
The subject of assay [3] is SN12C renal.
In assay [4] the test system is UO-31 renal.
The subject of assay [5] is TK-10 renal.
The subject of assay [6] is ACHN renal.
Assay [7] relates to A498 renal.
Assay [8] concerns MOLT-4 leukemia.
Assay [9] deals with SR leukemia.
The test system of assay [10] is RPMI-8226 leukemia.
Assay [11] deals with OVCAR-8 ovarian.
The test system of assay [12] is OVCAR-5 ovarian.
For assay [13], the system named is OVCAR-4 ovarian.
Assay [14] relates to SK-OV-3 ovarian.
Assay [15] deals with IGROV1 ovarian.
The subject of assay [16] is OVCAR-3 ovarian.
Assay [17] concerns HS 578T breast.
Assay [18] deals with NCI/ADR-RES ovarian.
Assay [19] has as its system CCRF-CEM leukemia.

Consider `Cc1ccc(S(=O)(=O)N(C)CCCCCC(=O)O)cc1`, for which the growth in assay [1] was 99.9%; in assay [2], 95.9%; in [3] it was 106%; in assay [4] it was 88.3%; in [5], 89.4%; in [6], 102%. Besides, the growth in [7] is 110%; in assay [8], 95.1%; in assay [9], 101%; in assay [10] it was 113%; in [11], 103%; in assay [12], 101%. Moreover, the growth in assay [13] was 106%; in assay [14], 112%; in assay [15] it was 99.4%; in assay [16] it was 106%; in assay [17] it was 108%; in assay [18], 98.6%.

As to `COc1cc(NC(=O)Nc2cnc(Nc3ccc(N4CCOCC4)cc3)nc2Oc2cccc(OC)c2)cc(OC)c1`, the growth in assay [1] is 40%; in [2] it was 66.5%; in assay [3], 43.3%; in assay [4], 6.12% (active); in [5] it was 54.7%; in [6] it was 32.8%. For the same molecule, the growth in assay [7] is 39.1%; in assay [8] it was 61.3%; in assay [9], 46.1%; in assay [10], 53.3%; in assay [11] it was -10.8% (active); in assay [12], 96.5%. The growth in [13] is 13.7%; in assay [14], 42.2%; in assay [15] it was 43.4%; in assay [16], 41.7%; in assay [17] it was 23.2%; in [18] it was 61%.

In the case of `CCOC(=O)c1cc(C(=O)c2ccc(OC)c(OC)c2)n2ccncc12`, the growth in [1] is 96%; in assay [2] it was 106%; in assay [3] it was 102%; in assay [4], 71.3%; in assay [5] it was 123%; in [6], 88.1%. The growth in [7] is 94.6%; in assay [19] it was 101%; in assay [8], 94.2%; in [9], 78.5%; in [10], 88.3%; in [11] it was 94.9%. In addition, the growth in assay [12] is 124%; in assay [13] it was 104%; in assay [14] it was 64.2%; in assay [15] it was 102%; in [16], 108%; in assay [17], 102%. Besides, in [18], the growth is 96.9%.

As for `CCOC(=O)c1cc(C(=O)c2ccc(Cl)cc2)n2ccc(-c3cc[n+](CC(=O)c4ccc(OC)cc4)cc3)cc12`, the growth in assay [1] was 97.6%; in assay [2], 96.4%; in assay [3], 102%; in assay [4] it was 73.5%; in assay [5] it was 124%; in assay [6] it was 96.4%. The growth was 73.9% in [7]; -3.14% (active) in assay [19]; 11.1% in assay [8]; -27.2% (active) in [9]; 23.4% in assay [10]; 76.7% in assay [11]. In addition, the growth in [12] was 112%; in [13], 29.7%; in [14], 91.1%; in assay [15], 93.2%; in assay [16], 37.4%; in assay [17], 83.2%. The growth in assay [18] is 88.8%.

Take `S=C(NCc1ccccc1)NCc1ccccc1`: the growth in assay [1] is 97.9%; in assay [2] it was 102%; in assay [3], 96.3%; in [4], 87.1%; in assay [5] it was 83.2%; in [6], 105%. The growth is 80% in assay [7]; 95.9% in assay [19]; 94.9% in assay [8]; 98.4% in [9]; 100% in assay [10]; 94.7% in assay [11]. The growth in assay [12] was 108%; in assay [13], 102%; in assay [14], 99.2%; in [15] it was 97.4%; in assay [16] it was 98.5%; in assay [17], 96.1%. Also, the growth in [18] is 99.5%.

Consider `CCOC(=O)c1cc(C(=O)c2cc(OC)cc(OC)c2)n2ncc3ccccc3c12`, for which the growth in assay [1] was 15.4%; in assay [2], 61.5%; in [3] it was 39.9%; in [4], 19%; in assay [5] it was -8.97% (active); in assay [6], 2.48% (active). Moreover, the growth was 16.5% in assay [7]; 29% in [8]; 4.68% (active) in assay [9]; 33% in assay [10]; 34.4% in assay [11]; 55.2% in [12]. The growth in assay [13] was -18% (active); in assay [14], 37.6%; in [15] it was 43.5%; in assay [16], -13.5% (active); in [17], 17.8%; in [18] it was 19.1%.

Regarding `O=[N+]([O-])c1cc(Cl)cc(Cl)c1O`, the growth is 103% in [1]; 96% in [2]; 101% in [3]; 84% in assay [4]; 95.1% in assay [5]; 99.4% in assay [6]. Moreover, the growth in [19] is 98.7%; in assay [8], 106%; in assay [9] it was 103%; in assay [10], 103%; in assay [11] it was 103%; in assay [12], 103%. For the same molecule, the growth in assay [13] was 108%; in assay [14], 91.3%; in assay [15], 104%; in [16], 109%; in assay [17], 97.6%; in assay [18], 97.6%.

Take `O=C(NCCNC(=O)c1ccc(F)cc1)Nc1ccc(-n2cc(-c3ccncc3)c(-c3ccc(Cl)c(O)c3)n2)cc1`: the growth in [1] is -11.4% (active); in [2] it was 11.8%; in assay [3], 31.5%; in [4], 16.9%; in assay [5], 12.3%; in [6] it was 9.32% (active). Besides, the growth is -24.2% (active) in [7]; 7.35% (active) in assay [19]; 8.22% (active) in assay [8]; -0.62% (active) in [9]; -35.6% (active) in [10]; 4.62% (active) in assay [11]. In addition, the growth in assay [12] is 27.8%; in assay [13] it was 37.1%; in [14], -8.18% (active); in assay [16] it was 3.59% (active); in assay [17], 16.6%; in assay [18], 77.4%.

As to `CC(=O)[C@H]1CC[C@]2(C)[C@@H]1CC[C@@H]1[C@@]3(C)CC(CCC#N)(CCC#N)C(=O)C(C)(C)[C@@H]3CC[C@]12C`, the growth is 102% in assay [1]; 91.8% in assay [2]; 91.8% in [3]; 82% in assay [4]; 104% in assay [5]; 95.2% in assay [6]. For the same molecule, the growth in [7] is 88.9%; in assay [8] it was 96.3%; in [9], 101%; in [10] it was 107%; in assay [11], 106%; in [12], 88.5%. For the same molecule, the growth in assay [13] was 87.2%; in assay [14], 103%; in assay [15], 98.4%; in [16] it was 107%; in assay [17], 90.5%; in assay [18], 90.5%.
